# Test results: ChEMBL document CHEMBL2218924, “A broad activity screen in support of a chemogenomic map for kinase signalling research and drug discovery” (Biochem J, 2013)
# What was measured:
# [1] = target: T1, Serine/threonine-protein kinase 17A (Homo sapiens) (UniProt Q9UEE5); settings: at 10 µM
# T1 sequence (whole entry): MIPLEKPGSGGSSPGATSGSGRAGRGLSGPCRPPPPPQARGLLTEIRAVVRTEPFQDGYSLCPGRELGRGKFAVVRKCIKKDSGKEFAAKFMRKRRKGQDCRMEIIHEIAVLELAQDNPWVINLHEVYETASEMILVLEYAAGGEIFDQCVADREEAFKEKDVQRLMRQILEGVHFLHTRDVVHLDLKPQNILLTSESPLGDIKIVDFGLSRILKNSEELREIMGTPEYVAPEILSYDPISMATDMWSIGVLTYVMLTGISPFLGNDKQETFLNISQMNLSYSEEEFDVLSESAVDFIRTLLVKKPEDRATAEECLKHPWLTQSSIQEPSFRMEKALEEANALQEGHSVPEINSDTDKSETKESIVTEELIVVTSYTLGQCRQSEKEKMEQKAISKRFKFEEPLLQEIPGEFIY
# [2] = target: T2, Dual specificity tyrosine-phosphorylation-regulated kinase 2 (Homo sapiens) (UniProt Q92630); settings: at 1 µM
# T2 sequence (whole entry): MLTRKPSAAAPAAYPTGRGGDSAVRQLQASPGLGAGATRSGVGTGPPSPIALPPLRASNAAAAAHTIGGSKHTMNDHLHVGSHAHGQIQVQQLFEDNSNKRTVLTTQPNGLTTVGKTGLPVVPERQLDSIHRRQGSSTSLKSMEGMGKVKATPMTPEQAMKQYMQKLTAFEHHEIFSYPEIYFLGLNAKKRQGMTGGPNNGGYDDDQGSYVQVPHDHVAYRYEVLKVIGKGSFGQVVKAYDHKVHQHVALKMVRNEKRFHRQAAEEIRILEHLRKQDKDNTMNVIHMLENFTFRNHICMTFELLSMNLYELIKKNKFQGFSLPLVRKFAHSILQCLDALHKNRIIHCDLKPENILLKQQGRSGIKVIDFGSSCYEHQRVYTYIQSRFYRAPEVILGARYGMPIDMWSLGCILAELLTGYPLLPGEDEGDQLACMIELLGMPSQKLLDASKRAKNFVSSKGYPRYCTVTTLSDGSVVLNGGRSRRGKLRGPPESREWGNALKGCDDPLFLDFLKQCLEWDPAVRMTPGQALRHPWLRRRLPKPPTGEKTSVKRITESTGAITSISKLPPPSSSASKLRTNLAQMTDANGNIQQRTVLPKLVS
# [3] = target: T2, Dual specificity tyrosine-phosphorylation-regulated kinase 2 (Homo sapiens); settings: at 10 µM
# [4] = target: T3, Ephrin type-A receptor 1 (Homo sapiens) (UniProt P21709); settings: at 1 µM
# T3 sequence (whole entry): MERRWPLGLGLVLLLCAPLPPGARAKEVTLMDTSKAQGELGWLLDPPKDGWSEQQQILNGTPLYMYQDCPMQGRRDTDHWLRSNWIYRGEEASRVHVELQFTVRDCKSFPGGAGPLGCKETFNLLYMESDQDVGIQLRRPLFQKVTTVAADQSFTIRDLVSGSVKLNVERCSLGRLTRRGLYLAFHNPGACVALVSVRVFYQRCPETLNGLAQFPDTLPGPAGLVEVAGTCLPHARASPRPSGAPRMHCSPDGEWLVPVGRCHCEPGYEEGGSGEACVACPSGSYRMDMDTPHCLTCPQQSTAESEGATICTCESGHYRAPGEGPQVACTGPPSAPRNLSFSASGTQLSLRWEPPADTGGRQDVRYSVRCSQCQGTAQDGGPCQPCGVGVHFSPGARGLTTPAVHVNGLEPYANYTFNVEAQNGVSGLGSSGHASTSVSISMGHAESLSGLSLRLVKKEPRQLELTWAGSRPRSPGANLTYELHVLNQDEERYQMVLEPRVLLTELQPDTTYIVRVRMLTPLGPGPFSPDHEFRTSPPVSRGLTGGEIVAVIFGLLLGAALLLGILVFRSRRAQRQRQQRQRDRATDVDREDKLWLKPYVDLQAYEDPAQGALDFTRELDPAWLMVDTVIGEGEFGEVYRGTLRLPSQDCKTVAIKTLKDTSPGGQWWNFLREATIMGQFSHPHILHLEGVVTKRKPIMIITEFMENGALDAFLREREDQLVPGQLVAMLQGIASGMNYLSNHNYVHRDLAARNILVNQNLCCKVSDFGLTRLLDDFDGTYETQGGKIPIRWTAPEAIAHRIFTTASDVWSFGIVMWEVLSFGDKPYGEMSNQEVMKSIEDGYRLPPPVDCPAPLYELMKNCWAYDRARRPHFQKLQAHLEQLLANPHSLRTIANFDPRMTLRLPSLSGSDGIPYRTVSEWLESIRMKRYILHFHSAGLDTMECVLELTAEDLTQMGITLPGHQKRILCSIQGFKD
# [5] = target: T3, Ephrin type-A receptor 1 (Homo sapiens); settings: at 10 µM
# [6] = target: Ephrin type-A receptor 2 (Homo sapiens) (UniProt P29317); settings: at 1 µM
# [7] = target: Ephrin type-A receptor 2 (Homo sapiens) (UniProt P29317); settings: at 10 µM
# [8] = target: T4, Ephrin type-A receptor 3 (Homo sapiens) (UniProt P29320); settings: at 1 µM
# T4 sequence (whole entry): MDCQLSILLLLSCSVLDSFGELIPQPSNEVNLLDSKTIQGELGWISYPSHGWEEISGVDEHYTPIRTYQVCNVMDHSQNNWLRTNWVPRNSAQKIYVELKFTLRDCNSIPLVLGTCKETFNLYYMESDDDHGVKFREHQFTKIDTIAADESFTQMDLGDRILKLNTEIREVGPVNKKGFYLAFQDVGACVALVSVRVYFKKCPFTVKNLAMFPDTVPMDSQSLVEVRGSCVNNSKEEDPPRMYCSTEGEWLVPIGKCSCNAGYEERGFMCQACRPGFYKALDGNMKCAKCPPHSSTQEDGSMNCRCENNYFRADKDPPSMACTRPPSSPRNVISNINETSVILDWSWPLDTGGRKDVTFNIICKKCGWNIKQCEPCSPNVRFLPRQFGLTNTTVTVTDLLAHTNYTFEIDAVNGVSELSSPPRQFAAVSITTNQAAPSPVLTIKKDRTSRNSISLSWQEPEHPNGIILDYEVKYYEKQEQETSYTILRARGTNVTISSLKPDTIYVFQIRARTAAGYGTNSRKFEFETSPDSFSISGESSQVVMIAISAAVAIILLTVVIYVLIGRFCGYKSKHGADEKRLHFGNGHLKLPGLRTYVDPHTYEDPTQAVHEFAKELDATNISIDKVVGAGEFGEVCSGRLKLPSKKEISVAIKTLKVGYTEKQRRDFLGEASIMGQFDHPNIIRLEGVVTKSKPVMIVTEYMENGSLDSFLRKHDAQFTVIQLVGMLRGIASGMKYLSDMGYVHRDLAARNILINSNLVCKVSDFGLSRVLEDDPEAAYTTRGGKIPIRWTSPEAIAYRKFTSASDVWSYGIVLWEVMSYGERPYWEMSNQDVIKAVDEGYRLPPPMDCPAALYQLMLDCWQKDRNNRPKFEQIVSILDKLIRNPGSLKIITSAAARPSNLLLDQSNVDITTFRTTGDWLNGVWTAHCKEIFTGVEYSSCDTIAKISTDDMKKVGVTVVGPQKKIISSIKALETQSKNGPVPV
# [9] = target: T4, Ephrin type-A receptor 3 (Homo sapiens); settings: at 10 µM
# [10] = target: Ephrin type-A receptor 4 (Homo sapiens) (UniProt P54764); settings: at 1 µM
# [11] = target: Ephrin type-A receptor 4 (Homo sapiens) (UniProt P54764); settings: at 10 µM
# [12] = target: Ephrin type-A receptor 5 (Homo sapiens) (UniProt P54756); settings: at 1 µM
# [13] = target: Ephrin type-A receptor 5 (Homo sapiens) (UniProt P54756); settings: at 10 µM
# [14] = target: Ephrin type-A receptor 7 (Homo sapiens) (UniProt Q15375); settings: at 1 µM
# [15] = target: Ephrin type-A receptor 7 (Homo sapiens) (UniProt Q15375); settings: at 10 µM
# [16] = target: T5, Ephrin type-A receptor 8 (Homo sapiens) (UniProt P29322); settings: at 1 µM
# T5 sequence (whole entry): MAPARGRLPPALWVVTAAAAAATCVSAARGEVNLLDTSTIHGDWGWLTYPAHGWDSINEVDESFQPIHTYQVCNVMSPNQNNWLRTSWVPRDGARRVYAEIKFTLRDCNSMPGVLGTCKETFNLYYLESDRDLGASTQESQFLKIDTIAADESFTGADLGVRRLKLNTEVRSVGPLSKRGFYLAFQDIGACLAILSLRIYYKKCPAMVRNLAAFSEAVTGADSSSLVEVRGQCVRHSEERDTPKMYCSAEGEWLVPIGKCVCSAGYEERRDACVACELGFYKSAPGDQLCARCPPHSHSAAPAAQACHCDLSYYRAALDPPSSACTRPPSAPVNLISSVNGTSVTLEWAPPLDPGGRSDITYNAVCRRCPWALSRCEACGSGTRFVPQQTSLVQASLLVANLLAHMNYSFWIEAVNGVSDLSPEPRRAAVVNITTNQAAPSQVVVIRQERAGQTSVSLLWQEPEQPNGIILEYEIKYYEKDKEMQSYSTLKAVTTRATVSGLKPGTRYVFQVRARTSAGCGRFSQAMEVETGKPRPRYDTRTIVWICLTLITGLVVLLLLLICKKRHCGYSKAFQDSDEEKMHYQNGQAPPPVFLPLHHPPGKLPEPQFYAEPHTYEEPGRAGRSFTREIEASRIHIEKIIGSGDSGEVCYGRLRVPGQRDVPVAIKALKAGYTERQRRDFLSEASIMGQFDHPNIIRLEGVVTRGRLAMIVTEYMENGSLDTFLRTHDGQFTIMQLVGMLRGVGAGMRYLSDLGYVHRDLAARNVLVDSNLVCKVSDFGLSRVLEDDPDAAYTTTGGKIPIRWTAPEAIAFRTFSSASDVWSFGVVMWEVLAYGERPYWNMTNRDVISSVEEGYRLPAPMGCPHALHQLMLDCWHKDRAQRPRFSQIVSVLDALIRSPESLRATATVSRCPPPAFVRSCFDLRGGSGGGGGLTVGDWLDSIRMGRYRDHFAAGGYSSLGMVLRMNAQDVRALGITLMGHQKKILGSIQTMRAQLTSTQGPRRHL
# [17] = target: T5, Ephrin type-A receptor 8 (Homo sapiens); settings: at 10 µM
# [18] = target: T6, Ephrin type-B receptor 1 (Homo sapiens) (UniProt P54762); settings: at 1 µM
# T6 sequence (whole entry): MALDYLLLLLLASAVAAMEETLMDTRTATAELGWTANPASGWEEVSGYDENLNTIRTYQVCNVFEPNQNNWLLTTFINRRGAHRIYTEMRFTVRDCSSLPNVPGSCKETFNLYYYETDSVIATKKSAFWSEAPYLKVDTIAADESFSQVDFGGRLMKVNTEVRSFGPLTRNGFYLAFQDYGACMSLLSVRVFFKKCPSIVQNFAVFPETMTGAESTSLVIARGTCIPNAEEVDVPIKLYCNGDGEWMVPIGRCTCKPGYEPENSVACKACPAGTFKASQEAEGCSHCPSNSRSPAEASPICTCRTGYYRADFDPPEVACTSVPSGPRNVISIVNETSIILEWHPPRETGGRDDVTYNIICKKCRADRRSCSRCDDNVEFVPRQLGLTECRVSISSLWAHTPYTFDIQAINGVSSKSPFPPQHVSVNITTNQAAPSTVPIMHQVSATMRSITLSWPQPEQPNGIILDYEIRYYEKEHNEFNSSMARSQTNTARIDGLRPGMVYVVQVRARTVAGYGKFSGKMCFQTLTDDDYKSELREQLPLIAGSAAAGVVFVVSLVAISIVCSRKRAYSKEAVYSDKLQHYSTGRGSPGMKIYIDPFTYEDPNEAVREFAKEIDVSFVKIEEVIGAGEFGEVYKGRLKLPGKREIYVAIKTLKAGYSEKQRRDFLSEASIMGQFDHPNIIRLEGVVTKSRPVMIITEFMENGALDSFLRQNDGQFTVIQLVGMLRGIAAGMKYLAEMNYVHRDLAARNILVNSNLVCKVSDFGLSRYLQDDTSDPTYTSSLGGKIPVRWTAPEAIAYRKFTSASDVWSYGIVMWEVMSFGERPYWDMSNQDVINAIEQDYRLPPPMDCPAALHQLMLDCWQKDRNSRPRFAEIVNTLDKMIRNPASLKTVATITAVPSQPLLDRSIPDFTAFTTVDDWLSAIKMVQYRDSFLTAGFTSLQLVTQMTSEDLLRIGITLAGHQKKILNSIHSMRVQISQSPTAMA
# [19] = target: Epidermal growth factor receptor (Homo sapiens) (UniProt P00533); settings: at 1 µM
# [20] = target: Epidermal growth factor receptor (Homo sapiens) (UniProt P00533); settings: at 10 µM
# Chain of Ephrin type-A receptor 2 (Homo sapiens) (P29317 whole entry): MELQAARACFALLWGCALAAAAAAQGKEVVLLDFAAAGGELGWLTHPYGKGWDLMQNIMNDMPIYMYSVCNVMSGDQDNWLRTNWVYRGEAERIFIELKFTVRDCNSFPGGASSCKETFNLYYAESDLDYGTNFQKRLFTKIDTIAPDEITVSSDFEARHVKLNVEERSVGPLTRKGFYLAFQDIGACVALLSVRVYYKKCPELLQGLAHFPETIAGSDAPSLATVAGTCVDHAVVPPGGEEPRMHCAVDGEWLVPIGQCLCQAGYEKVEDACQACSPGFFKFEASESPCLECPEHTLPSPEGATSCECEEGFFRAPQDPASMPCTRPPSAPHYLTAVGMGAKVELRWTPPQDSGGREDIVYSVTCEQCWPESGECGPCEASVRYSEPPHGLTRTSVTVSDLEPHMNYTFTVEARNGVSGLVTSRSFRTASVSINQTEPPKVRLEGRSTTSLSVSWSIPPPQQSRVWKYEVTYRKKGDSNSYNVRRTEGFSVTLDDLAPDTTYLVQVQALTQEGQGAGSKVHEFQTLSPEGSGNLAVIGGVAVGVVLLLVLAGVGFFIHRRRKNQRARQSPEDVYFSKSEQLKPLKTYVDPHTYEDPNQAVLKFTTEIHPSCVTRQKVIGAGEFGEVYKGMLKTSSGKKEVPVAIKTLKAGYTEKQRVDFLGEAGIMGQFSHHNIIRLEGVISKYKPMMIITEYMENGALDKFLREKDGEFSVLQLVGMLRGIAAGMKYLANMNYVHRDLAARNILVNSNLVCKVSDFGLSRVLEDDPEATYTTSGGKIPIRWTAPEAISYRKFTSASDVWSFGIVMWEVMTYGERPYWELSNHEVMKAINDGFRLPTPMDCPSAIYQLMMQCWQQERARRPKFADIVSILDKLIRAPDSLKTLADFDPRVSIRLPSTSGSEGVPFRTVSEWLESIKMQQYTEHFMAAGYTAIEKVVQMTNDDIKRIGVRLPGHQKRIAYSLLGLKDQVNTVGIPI
# Chain of Ephrin type-A receptor 7 (Homo sapiens) (Q15375 28-998 limits assumed): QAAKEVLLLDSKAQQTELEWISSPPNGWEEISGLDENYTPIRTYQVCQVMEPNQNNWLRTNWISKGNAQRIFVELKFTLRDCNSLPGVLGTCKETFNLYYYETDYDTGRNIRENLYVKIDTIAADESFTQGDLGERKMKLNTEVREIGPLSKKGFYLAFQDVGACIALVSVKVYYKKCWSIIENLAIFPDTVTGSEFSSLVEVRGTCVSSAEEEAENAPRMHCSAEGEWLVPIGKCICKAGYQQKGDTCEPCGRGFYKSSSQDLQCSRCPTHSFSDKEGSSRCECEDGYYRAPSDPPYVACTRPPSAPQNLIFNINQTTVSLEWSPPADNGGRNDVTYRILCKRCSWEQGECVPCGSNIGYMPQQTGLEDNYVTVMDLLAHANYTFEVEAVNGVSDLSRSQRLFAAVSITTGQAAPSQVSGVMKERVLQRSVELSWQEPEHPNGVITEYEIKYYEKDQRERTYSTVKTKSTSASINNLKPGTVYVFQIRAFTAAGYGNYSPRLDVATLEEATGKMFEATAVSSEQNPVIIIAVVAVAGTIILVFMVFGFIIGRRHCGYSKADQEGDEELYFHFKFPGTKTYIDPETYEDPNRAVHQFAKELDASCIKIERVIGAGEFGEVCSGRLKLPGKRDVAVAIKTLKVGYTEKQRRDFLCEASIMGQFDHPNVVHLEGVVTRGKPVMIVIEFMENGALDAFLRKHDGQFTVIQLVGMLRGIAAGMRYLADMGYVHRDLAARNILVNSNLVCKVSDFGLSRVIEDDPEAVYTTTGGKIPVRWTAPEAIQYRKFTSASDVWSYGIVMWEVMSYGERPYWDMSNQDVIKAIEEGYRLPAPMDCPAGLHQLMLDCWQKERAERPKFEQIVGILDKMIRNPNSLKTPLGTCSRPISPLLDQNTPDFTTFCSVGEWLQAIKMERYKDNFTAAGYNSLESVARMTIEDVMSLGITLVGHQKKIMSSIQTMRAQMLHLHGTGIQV
# Chain of Epidermal growth factor receptor (Homo sapiens) (P00533 whole entry): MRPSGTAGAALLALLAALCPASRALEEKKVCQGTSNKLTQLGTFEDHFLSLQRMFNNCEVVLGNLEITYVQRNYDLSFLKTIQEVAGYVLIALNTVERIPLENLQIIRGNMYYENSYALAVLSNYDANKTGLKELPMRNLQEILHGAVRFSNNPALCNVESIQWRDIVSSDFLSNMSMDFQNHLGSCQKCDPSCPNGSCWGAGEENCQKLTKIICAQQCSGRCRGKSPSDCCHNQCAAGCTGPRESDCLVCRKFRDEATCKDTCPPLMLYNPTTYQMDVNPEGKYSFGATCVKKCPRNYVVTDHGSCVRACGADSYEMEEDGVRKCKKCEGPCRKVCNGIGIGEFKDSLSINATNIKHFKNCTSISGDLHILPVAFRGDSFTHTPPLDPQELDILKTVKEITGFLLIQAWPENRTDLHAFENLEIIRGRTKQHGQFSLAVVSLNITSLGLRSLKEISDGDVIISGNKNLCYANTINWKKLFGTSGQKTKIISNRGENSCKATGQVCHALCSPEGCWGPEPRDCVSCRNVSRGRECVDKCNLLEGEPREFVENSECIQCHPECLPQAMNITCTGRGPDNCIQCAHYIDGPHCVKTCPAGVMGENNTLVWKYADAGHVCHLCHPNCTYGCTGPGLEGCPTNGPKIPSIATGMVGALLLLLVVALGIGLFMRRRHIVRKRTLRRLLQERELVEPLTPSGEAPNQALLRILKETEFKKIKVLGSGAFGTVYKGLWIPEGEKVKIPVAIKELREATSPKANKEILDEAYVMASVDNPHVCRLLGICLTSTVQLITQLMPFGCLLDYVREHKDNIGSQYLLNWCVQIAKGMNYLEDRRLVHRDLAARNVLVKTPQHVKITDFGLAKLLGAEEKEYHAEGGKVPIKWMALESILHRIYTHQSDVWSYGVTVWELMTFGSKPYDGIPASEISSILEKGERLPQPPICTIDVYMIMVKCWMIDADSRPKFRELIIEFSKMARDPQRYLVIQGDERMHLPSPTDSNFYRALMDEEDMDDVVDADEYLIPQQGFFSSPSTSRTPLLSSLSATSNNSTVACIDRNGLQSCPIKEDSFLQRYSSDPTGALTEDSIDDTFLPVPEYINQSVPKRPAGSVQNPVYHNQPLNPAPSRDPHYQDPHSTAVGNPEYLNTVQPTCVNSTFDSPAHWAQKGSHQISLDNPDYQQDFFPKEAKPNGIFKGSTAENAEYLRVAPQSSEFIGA
# Chain of Ephrin type-A receptor 4 (Homo sapiens) (P54764 whole entry): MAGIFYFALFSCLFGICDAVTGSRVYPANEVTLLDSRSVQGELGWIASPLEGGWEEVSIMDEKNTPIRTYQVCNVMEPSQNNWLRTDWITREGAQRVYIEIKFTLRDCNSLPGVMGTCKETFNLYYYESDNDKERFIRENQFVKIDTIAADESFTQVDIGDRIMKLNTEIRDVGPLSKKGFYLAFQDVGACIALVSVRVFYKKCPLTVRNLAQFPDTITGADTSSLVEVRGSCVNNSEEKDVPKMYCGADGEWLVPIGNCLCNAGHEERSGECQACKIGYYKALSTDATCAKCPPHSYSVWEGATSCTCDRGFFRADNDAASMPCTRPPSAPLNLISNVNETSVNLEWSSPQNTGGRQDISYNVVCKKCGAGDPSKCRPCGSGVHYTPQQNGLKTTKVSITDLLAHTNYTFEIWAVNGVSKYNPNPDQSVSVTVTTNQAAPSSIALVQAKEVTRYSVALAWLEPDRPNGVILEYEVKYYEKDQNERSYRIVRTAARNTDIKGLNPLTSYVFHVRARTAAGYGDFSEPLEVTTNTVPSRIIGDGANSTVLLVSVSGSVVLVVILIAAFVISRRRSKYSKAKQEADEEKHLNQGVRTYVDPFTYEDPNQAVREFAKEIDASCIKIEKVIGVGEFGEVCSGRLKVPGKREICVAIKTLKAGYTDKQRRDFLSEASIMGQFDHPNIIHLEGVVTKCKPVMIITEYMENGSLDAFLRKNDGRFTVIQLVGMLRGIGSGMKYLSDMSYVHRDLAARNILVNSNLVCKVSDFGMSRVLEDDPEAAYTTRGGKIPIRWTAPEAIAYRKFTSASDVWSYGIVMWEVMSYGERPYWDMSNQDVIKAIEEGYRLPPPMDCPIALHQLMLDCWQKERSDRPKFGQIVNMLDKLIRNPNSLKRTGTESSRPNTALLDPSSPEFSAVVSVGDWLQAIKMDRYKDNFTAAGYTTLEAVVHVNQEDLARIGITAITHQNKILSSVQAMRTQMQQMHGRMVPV
Structure (SMILES),residual activity [1] [%],residual activity [2] [%],residual activity [3] [%],residual activity [4] [%],residual activity [5] [%],residual activity [6] [%],residual activity [7] [%],residual activity [8] [%],residual activity [9] [%],residual activity [10] [%],residual activity [11] [%],residual activity [12] [%],residual activity [13] [%],residual activity [14] [%],residual activity [15] [%],residual activity [16] [%],residual activity [17] [%],residual activity [18] [%],residual activity [19] [%],residual activity [20] [%]
COc1cccc(-c2cc(=O)c3ccccc3o2)c1N,70,100,94,99,92,97,117,110,108,109,108,118,96,98,97,105,104,118,,
NC(=O)c1ccc2[nH]c(-c3ccc(Oc4ccc(Cl)cc4)cc3)nc2c1,42,87,53,96,85,100,116,100,111,112,104,114,103,94,81,94,96,95,111,115
CCC(=O)Nc1ccc2ncnc(Nc3cccc(Br)c3)c2c1,77,99,82,71,89,105,90,105,82,106,92,101,99,92,76,97,88,97,,
Oc1n[nH]c2nnc(-c3c(-c4ccccc4)nn4ccccc34)cc12,34,99,95,93,79,92,109,94,90,96,103,113,95,94,88,86,89,97,,
COc1ccc(CNc2nc(N(CCO)CCO)nc3c2ncn3C(C)C)cc1,85,87,67,95,81,95,117,82,90,110,110,126,105,92,73,99,88,105,97,116
CCOc1cc2ncnc(Nc3cccc(Br)c3)c2cc1OCC,60,92,58,32,4,85,18,81,22,86,31,50,9,48,7,54,20,48,-5,-4
